Test results reported in PubChem BioAssay AID743294 (Broad Institute, 2014).
Entries with a potency or affinity are not part of this list. The source made the active and inactive calls.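 The calls were made as follows: active = compounds lowering fluorescence whose fitted half-maximal dose is at most twice the top valid dose; inconclusive = flat fit between -70% and -30%, or poor curve fit; inactive = the rest.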

Target: Caspase-8 (Homo sapiens) (UniProt Q14790)
Test: inhibitors of purified CASP8 protease – biochemical, Z-IETD-R110 fluorescence, cherry-picked samples, selectivity assay for caspase-6 inhibitor project, dose response (AID 743294)
Conditions: purified caspase-8, Z-IETD-R110 cleavage fluorescence; series mostly up to 35 µM; activity change, negative = inhibition: at the top concentration

Caspase-8 (Homo sapiens), sequence (Q14790 whole entry, looked up): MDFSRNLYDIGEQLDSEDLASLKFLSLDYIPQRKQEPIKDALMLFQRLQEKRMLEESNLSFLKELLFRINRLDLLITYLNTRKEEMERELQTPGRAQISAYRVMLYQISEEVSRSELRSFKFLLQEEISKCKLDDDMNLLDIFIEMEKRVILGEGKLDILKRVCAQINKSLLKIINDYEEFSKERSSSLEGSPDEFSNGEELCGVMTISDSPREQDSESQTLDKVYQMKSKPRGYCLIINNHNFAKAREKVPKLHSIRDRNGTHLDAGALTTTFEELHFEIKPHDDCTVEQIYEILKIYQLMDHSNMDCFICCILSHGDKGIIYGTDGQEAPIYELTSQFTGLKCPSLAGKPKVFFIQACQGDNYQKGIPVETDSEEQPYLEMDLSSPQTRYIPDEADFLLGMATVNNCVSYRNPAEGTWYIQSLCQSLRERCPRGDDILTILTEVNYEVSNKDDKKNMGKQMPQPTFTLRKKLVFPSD

Activity change, negative = inhibition, inactive:
Cc1cc(C=O)c(C)n1-c1ccc(Cl)c(C(=O)O)c1 7.49%
O=c1cc2c(=O)oc3cc(O)c(O)oc3c2c(O)c1O -4.58%
O=C(O)CCc1ccc(-c2ccc(Br)cc2)n1CC(=O)O 0.86%
CCCCNC(=O)c1nc(C2CCNCC2)oc1-c1cccc(C(F)(F)F)c1 -7.09%
O=C(Nc1ccc(S(=O)(=O)Nc2cnc3ccccc3n2)cc1)c1ccc(Cl)c([N+](=O)[O-])c1 4.27%
COc1ccc(C(=O)OCC(=O)Nc2ncc([N+](=O)[O-])s2)cc1OC -10.6%
COc1ccc(NS(=O)(=O)c2ccc3c(c2)[C@H]2C=CC[C@H]2[C@@H](c2ccc(C(=O)O)cc2)N3)cc1 -2.93%
Cn1cnnc1SCC(=O)Nc1ncc([N+](=O)[O-])s1 -6.58%
CCN(CC)CCCC(C)n1c2nc(=O)[nH]c(=O)c-2nc2cc(Cl)ccc21 (centres undefined) 399%
Cc1ccc(S(=O)c2ccc([N+](=O)[O-])c3nonc23)cc1 (centres undefined) -3.86%
CCCSC1=N/C(=C\c2ccc([N+](=O)[O-])o2)C(=O)S1 -9.42%
Oc1cc2c(cc1O)[C@H]1c3ccc(O)c(O)c3OC[C@@]1(O)C2 -0.465%
Nc1c(O)cccc1C(=O)O -9.42%
O=[N+]([O-])c1c(Nc2ccccn2)cc(Cl)c2nonc12 -1.29%
O=c1c(CO)cc(CO)cc(CO)c1O 4.83%
CNS(=O)(=O)c1cccc(C(=O)OCC(=O)N2c3ccccc3NC(=O)C2(C)C)c1 -7.76%
O=C(O)Cc1ccc(-n2cccc2)cc1 1.25%
O=C(O)CC(CCc1ccccc1)OC1OC(CO)C(O)C(O)C1O (centres undefined) -1.96%
Cc1cc(C=O)c(C)n1-c1cc(C(=O)O)cc(C(=O)O)c1 6.11%
O=C(O)/C(=C\c1ccc(Cl)c([N+](=O)[O-])c1)c1ccc(S(=O)(=O)N2CCCC2)s1 4.55%
Cc1ccc(S(=O)(=O)Nc2csc(C)c2C(=O)O)cc1 6.52%
[O-][n+]1onc2c1CCc1c-2nn(-c2ccccc2Cl)[n+]1[O-] -0.399%
O=C(CCO)c1ccc(O)cc1 4.64%
COCCn1c2nc(=O)n(-c3ccccc3)c(=O)c-2nc2ccccc21 125%
C/C(CC(=O)N1CCCC1)=N\NC(=O)c1cc2ccccc2cc1O 1.86%
O=C(C[C@@H]1C[C@H]2c3cc(NC(=O)NC4CCCCC4)ccc3O[C@H]2[C@H](CO)O1)NCc1ccccn1 -2.62%
CCOC(=O)c1sc2nc(OCCN3CCOCC3)cc(C)c2c1N -10.5%
COc1cc(NCCCCC(C)N)c2nccc(C)c2c1 (centres undefined) 1.09%
Cc1[nH]nc(S(=O)CC(=O)O)c1[N+](=O)[O-] (centres undefined) -4.33%
Nc1ccc(Nc2ccccc2)c(S(=O)(=O)O)c1 1.15%
Nc1cc(S(=O)(=O)O)cc([N+](=O)[O-])c1O 2.88%
CCOC(=O)[C@H](Cc1c[nH]c2ccccc12)NC(=O)CN=[N+]=[N-] 4.03%
O=C(Nc1ccc2nc3n(c(=O)c2c1)CCCCC3)c1c(F)ccc([N+](=O)[O-])c1F -5.39%
CC(CNc1ccccc1O)C(=O)O (centres undefined) 1.88%
COc1ccc([N+](=O)[O-])cc1NC(=O)CCS(=O)(=O)c1ccc(Br)cc1 4.06%
O=P(c1ccccc1)(c1ccccc1)c1cc(S(=O)(=O)O)ccc1O 2.21%
CO[C@H]1CN(C)C(=O)c2cc(NC(C)=O)ccc2OC[C@@H](C)N(C(=O)CC2CC2)C[C@H]1C 6.41%
Cc1oc2c(cc(NS(=O)(=O)c3ccc(C(C)C)cc3)c3ccccc32)c1C(=O)O -1.4%
COc1cc(NC(C)CCCNC(C)C)c2ncccc2c1OC (centres undefined) -11.9%
